From PubChem BioAssay (NCI)
This is part of a sample that, as a whole, favours compounds with a hit. Of some 83,000 tested, about 20% had one in any assay.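 How to read the values: 0–100, growth inhibition (40 = 60% inhibited); 0, no net growth; -100 to 0, cell death (-40 = 40% of starting cells died; -100 = all dead).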 Active and inactive are the calls of the source. The calls were made as follows: active = growth percent below 10; inactive = the rest.

Key:
Assay in all cases: NCI-60 one-dose screen, 48 h (100 = growth as untreated, 0 = no growth, -100 = all killed)
Conditions in all cases: 10 µM
[1] = test system: HCT-15 colon
[2] = test system: HT29 colon
[3] = test system: SNB-75 CNS
[4] = test system: SNB-19 CNS
[5] = test system: U251 CNS
[6] = test system: PC-3 prostate
[7] = test system: SK-MEL-5 melanoma
[8] = test system: UACC-62 melanoma
[9] = test system: LOX IMVI melanoma
[10] = test system: SK-MEL-28 melanoma
[11] = test system: SK-MEL-2 melanoma
[12] = test system: SN12C renal
[13] = test system: UO-31 renal
[14] = test system: TK-10 renal
[15] = test system: ACHN renal
[16] = test system: CAKI-1 renal
[17] = test system: A498 renal
[18] = test system: CCRF-CEM leukemia
[19] = test system: MOLT-4 leukemia

Measured: growth

CC(=O)O[C@H]1CC[C@@]2(C)[C@@H](CC[C@@H]3[C@@H]2CC[C@]2(C)C=C(C=O)C[C@@H]32)C1
inactive: [1] 27.5% | [2] 31.4% | [3] 69.5% | [4] 82.5% | [5] 22.9% | [6] 62.5% | [7] 75.7% | [8] 78.8% | [10] 70% | [11] 73.7% | [12] 58.9% | [13] 93% | [14] 120% | [15] 95% | [16] 91% | [17] 94.9%
active: [9] -71% | [18] -20.8% | [19] -29.1%

Cc1ccc(/C(CS(=O)(=O)c2ccc(C)cc2)=N\O)cc1
inactive: [1] 95.2% | [2] 99.7% | [3] 87.8% | [4] 88% | [5] 90.4% | [6] 94.3% | [7] 98.9% | [8] 87.3% | [9] 102% | [10] 103% | [11] 104% | [12] 89.3% | [13] 93% | [14] 82.7% | [15] 91.7% | [16] 92.4% | [17] 92.2% | [18] 86.7% | [19] 102%

O=C1/C(=C/c2ccc(O)cc2)Cc2ccc(Cl)cc21
inactive: [1] 89.2% | [2] 110% | [3] 73.4% | [4] 93.9% | [5] 95.8% | [6] 92.6% | [7] 79.3% | [8] 77.3% | [9] 84.2% | [10] 114% | [11] 93% | [12] 77.8% | [13] 45.2% | [14] 127% | [15] 80% | [16] 68.3% | [17] 121% | [18] 67.7% | [19] 70.3%

CN1CCN(c2nc(-c3cccnc3)nc3sc4c(c23)CCCCCC4)CC1
inactive: [1] 93.2% | [2] 91.3% | [3] 67.4% | [4] 101% | [5] 72.3% | [6] 66.7% | [7] 87.9% | [8] 103% | [9] 78.6% | [10] 99.7% | [11] 114% | [12] 90.8% | [13] 75% | [14] 108% | [15] 89.6% | [16] 86.7% | [17] 99.3% | [18] 92.4% | [19] 39.6%

COc1cc(-c2nc3ccc(C)cc3[nH]2)ccc1OCC(=O)N=Nc1c(O)[nH]c2ccccc12
inactive: [1] 52.7% | [7] 29.1% | [13] 95.9% | [14] 10.3% | [15] 14% | [17] 75.5%
active: [2] -77.1% | [3] -34.8% | [4] -75.2% | [5] -96.3% | [6] -63.8% | [8] -83.1% | [9] -97.7% | [10] -77.5% | [11] -52.9% | [12] -61.8% | [16] -46.3% | [18] -50% | [19] -65%

COc1cccc2c1O/C(=C\c1ccc([N+](=O)[O-])s1)C2=O
inactive: [2] 77.3% | [3] 81.5% | [4] 86.6% | [5] 45.2% | [6] 32.9% | [7] 73.7% | [8] 35.9% | [9] 40.6% | [10] 78.4% | [11] 43.3% | [12] 70.1% | [14] 73.6% | [15] 67.5% | [16] 90.9% | [17] 109% | [18] 43.6% | [19] 75.5%
active: [1] 8.57% | [13] -0.107%

CC(C)/C=N/NC(N)=S
inactive: [1] 90.6% | [2] 62.2% | [3] 81.3% | [4] 98.3% | [5] 80.8% | [6] 55.1% | [7] 97.2% | [8] 97.3% | [9] 96% | [10] 99.2% | [11] 103% | [12] 85.5% | [13] 72.4% | [14] 109% | [15] 90.6% | [16] 89% | [17] 82.7% | [18] 28.9% | [19] 64.9%

CCN(CC)CCCOC(=O)Nc1ccccc1Cl
inactive: [1] 111% | [2] 103% | [3] 120% | [4] 104% | [5] 107% | [6] 96.1% | [7] 105% | [8] 109% | [9] 97.6% | [10] 116% | [11] 101% | [12] 102% | [13] 91.7% | [14] 98.9% | [15] 108% | [16] 104% | [17] 97.7% | [18] 88.4% | [19] 98%
